Assay outcomes from PubChem BioAssay.
Anthrax LF inh2: anthrax lethal factor protease inhibition | AID 588501 | hit rate 0.12% among 360,000 | multiplex microsphere protease cleavage assay, LF | inhibition, % at 10 µM; also: plate controls were buffer without enzyme for full effect and enzyme alone for no effect
Autofluor counter: flagged as autofluorescent in microsphere protease counterscreen; compound autofluorescence counterscreen, microsphere flow cytometry; hits give high values; fluorescence intensity (test concentration not listed); hit rate 3.1% among 360,000; AID 624483; in the data active = fluorescence intensity above about 16000; inconclusive = no clear call, values can overlap the other calls
FBA Mtb inh: inhibitors of M. tuberculosis fructose-bisphosphate aldolase. P9WQA3. hit rate 2.3% among 360,000. AID 588726. purified M. tuberculosis FBA, fluorescence read-out. inhibition, % at 1 µM; in the data active = inhibition above about 27%;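 also: 0% = vehicle and 100% = reference inhibitor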
Target sequence (P9WQA3 whole entry, looked up): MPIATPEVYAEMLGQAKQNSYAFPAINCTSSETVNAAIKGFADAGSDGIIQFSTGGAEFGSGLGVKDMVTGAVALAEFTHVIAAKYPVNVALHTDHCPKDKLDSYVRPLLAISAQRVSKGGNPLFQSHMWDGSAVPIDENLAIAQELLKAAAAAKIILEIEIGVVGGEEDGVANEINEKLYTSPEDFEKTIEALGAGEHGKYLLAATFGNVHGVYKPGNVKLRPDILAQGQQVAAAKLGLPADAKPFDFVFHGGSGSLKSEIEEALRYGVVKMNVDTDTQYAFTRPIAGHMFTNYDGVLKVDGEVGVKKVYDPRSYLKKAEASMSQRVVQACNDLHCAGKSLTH
BoNT F protease: BoNT F light chain protease inhibition; Multiplex microsphere protease cleavage assay, flow cytometry; AID 588497; hit rate 0.22% among 360,000; inhibition, % at 10 µM; in the data active = inhibition above about 35%, passing the limit was not always enough; inconclusive = no clear call, values can overlap the other calls; also: plate controls were buffer without enzyme for full effect and enzyme alone for no effect
BoNT-A LC inh2: inhibitors of Botulinum neurotoxin A light chain protease. multiplex microsphere protease substrate cleavage, flow cytometry. inhibition, % at 10 µM. hit rate 0.17% among 360,000. AID 588499; also: plate controls were buffer without enzyme for full effect and enzyme alone for no effect
GDH-TPI inh: inhibits GDH-TPI coupling enzymes, artifact for Mtb FBA screen. GDH-TPI coupled enzyme counterscreen, NADH absorbance. inhibition, % at 4.8 µM. hit rate 1.2% among 360,000. AID 588335; in the data active = inhibition above about 30%;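 also: 0% = DMSO wells and 100% = wells lacking the enzyme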
The depositor's hits bear a star; ? = inconclusive; · = no result given. The list is not random: actives were taken first. Their share in the collection is about 6.7%. Rule as the data show it, unless noted: active = inhibition above about 30%; inconclusive = no clear call, values can overlap the other calls; inactive = below that.

SMILES | Anthrax LF inh2 | Autofluor counter | FBA Mtb inh | BoNT F protease | BoNT-A LC inh2 | GDH-TPI inh
Cc1nn(Cc2c(F)c(F)c(F)c(F)c2F)c(C)c1NC(=O)c1ccc(COc2ccccc2Cl)o1 | 0 | 19196* | 0 | 15 | 15 | 4
C/C(=N\NC(=O)c1ccc(F)cc1)c1cccc(NC(=O)c2cccc(F)c2)c1 | -1 | 6014 | -1 | -4 | -2 | 18
O=C(CCC(=O)N1CCN(S(=O)(=O)c2ccc3ccccc3c2)CC1)NCC(F)(F)F | -6 | 4245 | -9 | -11 | -3 | -11
COc1ccc(-c2sc3cc4c(cc3c2C#CCO)OCO4)cc1 | -2 | 4170 | 10 | -3 | 1 | 3
O=C(CCN1C(=O)S/C(=C\c2ccc(F)cc2)C1=O)Nc1ccc(C(=O)O)c(O)c1 | -2 | 4184 | 6 | 4 | 1 | 43*
CCN(CC(=O)Nc1c(F)cccc1F)C(=O)c1ccc(C(F)(F)F)cc1 | -2 | 3890 | -2 | -9 | 0 | -8
COc1ccc(C(C)=O)cc1CN1C(=O)NC2(CCCCC2)C1=O | -1 | 2657 | 2 | -6 | -1 | 12
Cc1ccc(NC2=CC(=O)C(=O)c3ccccc32)cc1 | -2 | 16510* | -4 | -5 | -1 | 11
COc1ccc(N(C)S(=O)(=O)c2ccc3c(c2)CCC(=O)N3)cc1 | -3 | 20669* | 1 | -2 | 0 | -4
CCN(CC)S(=O)(=O)c1ccc(C(=O)NCc2ccc3c(c2)OCO3)cc1 | 2 | 3246 | -2 | -2 | 0 | -3
Cc1c(CC(=O)O)c(=O)oc2c(C)c(OCc3ccc(F)cc3F)ccc12 | -5 | 3764 | 6 | 7 | -1 | 1
CCOC(=O)C1=C(C)C(c2ccccc2O)NC(=O)N1 (stereo not drawn) | 0 | 19487* | 1 | 2 | 2 | 8
Cc1c(Cl)cccc1NC(=O)CSc1nnc(CCNC(=O)OC(C)(C)C)o1 | -1 | 22523* | 2 | 4 | 2 | -8
Cc1nnc(N/N=C/c2ccc(O)c([N+](=O)[O-])c2)[nH]c1=O | -1 | 2509 | -3 | -8 | -1 | 47*
CCCCNC(=O)Nc1cc(C)on1 | 0 | 20643* | 0 | -6 | -3 | -7
CCOC(=O)c1c(CN2CCN(CCO)CC2)n(C)c2cc(Br)c(OC)cc12 | -1 | 23678* | 2 | -2 | 0 | 0
O=C(NCc1ccc(F)cc1)c1cc(S(=O)(=O)N2CCOCC2)ccc1F | 0 | 21187* | -1 | 7 | ? | 0
Cn1nc(C(C)(C)C)c([N+](=O)[O-])c1C(=O)Nc1cccc2ccccc12 | 1 | 6415 | 3 | -3 | 0 | 11
O=C(Cc1ccccc1)N1CCC(c2nc(-c3ccc(F)cc3)no2)CC1 | -10 | 16726* | 0 | 12 | 10 | -8
COc1cc(-c2nnc(SCC#CCO)o2)cc(OC)c1OC | -2 | 22486* | 4 | -1 | 0 | -10
Cc1ccn2c(C(=O)N/N=C\c3cccs3)c(C)nc2c1 | 2 | 21815* | 0 | 0 | 2 | 62*
Cc1cccc(-n2nc3c(c2NC(=O)c2c(F)cccc2F)CS(=O)(=O)C3)c1C | -2 | 4351 | -2 | 2 | 2 | 4
CN(C)c1ccc(N=Cc2ccco2)cc1 | -10 | 20149* | -2 | -23 | 8 | 9
COc1ccc(NC(=O)CSC2CCCCC2)cc1 | 2 | 21701* | -1 | -3 | -3 | 0
Cc1cc(C)c(C(=O)CN2C(=O)NC3(CCCCC3)C2=O)cc1C | -5 | 3343 | 3 | -7 | 0 | 19
CCOc1ccc(NC(=O)c2ccccc2OC)cc1 | -4 | 3256 | -7 | -9 | 0 | 6
CCOc1ccc2cc(C(=O)c3ccccc3)c(=O)oc2c1 | 0 | 10676 | 2 | -2 | 2 | 41*
